Reference: PubChem BioAssay AID1159580 (chemical genetic matrix, 2015)
Values joined by “and” are separate entries in the source; they are usually repeats but may differ in a detail not shown here. Equal values may be shown once. Out of some 5,500 compounds screened, about 2,000 (36%) were called active. About 18% were inconclusive and are not listed. This is one part of the list. Values without a mark were called inactive. No stated cut-off is given here; in the data, active means normalized growth mostly below about 0.91 (no sharp cut-off); inconclusive means no clear call, values can overlap the other calls; inactive means mostly above about 0.92.

Assay: chemical genetic growth profiling, strain panel (AID 1159580);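 further: tested at 20 µM; growth read once vehicle control cultures reached saturation at 30 °C; 1 = growth at the plate median or of vehicle wells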
Details: S. cerevisiae deletion strains, growth OD

COc1cc(C)c(C(=O)Oc2cc(C)c(C(=O)O)c(O)c2C)c(OC)c1C
normalized growth (locus YAL021C, strain ccr4, stronger effect = lower value): 1.01 | normalized growth (locus YAL026C, strain drs2, stronger effect = lower value): 0.965 | normalized growth (locus YAL030W, strain snc1, stronger effect = lower value): 0.994 | normalized growth (locus YBL061C, strain skt5, stronger effect = lower value): 0.987 | normalized growth (locus YBR009C, strain hhf1, stronger effect = lower value): 0.91 | normalized growth (locus YBR021W, strain FUR4, stronger effect = lower value): 0.995 | normalized growth (locus YBR023C, strain chs3, stronger effect = lower value): 0.983 | normalized growth (locus YBR171W, strain sec66, stronger effect = lower value): 0.969 | normalized growth (locus YBR229C, strain ROT2, stronger effect = lower value): 0.993 | normalized growth (locus YBR231C, strain swc5, stronger effect = lower value): 0.98 | normalized growth (locus YBR279W, strain paf1, stronger effect = lower value): 0.995 | normalized growth (locus YCL011C, strain gbp2, stronger effect = lower value): 0.968 | normalized growth (locus YCL016C, strain dcc1, stronger effect = lower value): 0.986 | normalized growth (locus YCL029C, strain bik1, stronger effect = lower value): 1.02 | normalized growth (locus YCL061C, strain MRC1, stronger effect = lower value): 0.974 | normalized growth (locus YCL069W, strain vba3, stronger effect = lower value): 0.976 | normalized growth (locus YCR088W, strain abp1, stronger effect = lower value): 0.994 | normalized growth (locus YDL005C, strain med2, stronger effect = lower value): 0.992 | normalized growth (locus YDL035C, strain GPR1, stronger effect = lower value): 0.991 | normalized growth (locus YDL040C, strain nat1, stronger effect = lower value): 0.974 | normalized growth (locus YDL074C, strain BRE1, stronger effect = lower value): 0.982 | normalized growth (locus YDL101C, strain DUN1, stronger effect = lower value): 1.02 | normalized growth (locus YDL134C, strain PPH21, stronger effect = lower value): 1.02 | normalized growth (locus YDL185W, strain tfp1, stronger effect = lower value): 1.02 | normalized growth (locus YDL192W, strain arf1, stronger effect = lower value): 1 | normalized growth (locus YDR001C, strain nth1, stronger effect = lower value): 0.972 | normalized growth (locus YDR069C, strain doa4, stronger effect = lower value): 0.993 | normalized growth (locus YDR101C, strain arx1, stronger effect = lower value): 1.01 | normalized growth (locus YDR137W, strain rgp1, stronger effect = lower value): 0.906 | normalized growth (locus YDR159W, strain sac3, stronger effect = lower value): 0.89 | normalized growth (locus YDR162C, strain NBP2, stronger effect = lower value): 0.98 | normalized growth (locus YDR195W, strain ref2): 0.966 | normalized growth (locus YDR297W, strain sur2, stronger effect = lower value): 0.988 | normalized growth (locus YDR318W, strain mcm21, stronger effect = lower value): 1 | normalized growth (locus YDR334W, strain swr1, stronger effect = lower value): 1 | normalized growth (locus YDR335W, strain msn5, stronger effect = lower value): 0.993 | normalized growth (locus YDR388W, stronger effect = lower value): 1.01 | normalized growth (locus YDR392W, strain spt3, stronger effect = lower value): 0.479 (active) | normalized growth (locus YDR502C, strain sam2, stronger effect = lower value): 1 | normalized growth (locus YEL003W, strain gim4, stronger effect = lower value): 0.968 | normalized growth (locus YEL037C, strain rad23, stronger effect = lower value): 0.982 | normalized growth (locus YEL061C, strain CIN8 (second series), stronger effect = lower value): 0.982 | normalized growth (locus YEL061C, strain CIN8, stronger effect = lower value): 1 | normalized growth (locus YER015W, strain faa2, stronger effect = lower value): 0.99 | normalized growth (locus YER016W, strain bim1, stronger effect = lower value): 0.984 | normalized growth (locus YER110C, stronger effect = lower value): 1.02 | normalized growth (locus YER111C, strain swi4, stronger effect = lower value): 0.97 | normalized growth (locus YER155C, strain BEM2 (second series), stronger effect = lower value): 0.708 (active) | normalized growth (locus YER155C, strain BEM2, stronger effect = lower value): 1 | normalized growth (locus YER167W, strain BCK2, stronger effect = lower value): 0.999 | normalized growth (locus YFR010W, strain ubp6, stronger effect = lower value): 0.991 | normalized growth (locus YGL078C, strain dbp3, stronger effect = lower value): 0.986 | normalized growth (locus YGL086W, strain mad1, stronger effect = lower value): 1.02 | normalized growth (locus YGL167C, strain pmr1, stronger effect = lower value): 0.964 | normalized growth (locus YGL173C, strain kem1, stronger effect = lower value): 0.975 | normalized growth (locus YGL227W, strain vid30, stronger effect = lower value): 0.969 | normalized growth (locus YGL240W, strain doc1, stronger effect = lower value): 0.941 | normalized growth (locus YGL248W, strain PDE1, stronger effect = lower value): 1.01 | normalized growth (locus YGL253W, strain hxk2, stronger effect = lower value): 0.949 | normalized growth (locus YGR078C, strain PAC10, stronger effect = lower value): 0.992 | normalized growth (locus YGR135W, strain pre9, stronger effect = lower value): 1 | normalized growth (locus YGR252W, strain gcn5, stronger effect = lower value): 0.905 | normalized growth (locus YHR013C, strain ard1, stronger effect = lower value): 0.887 | normalized growth (locus YHR027C, strain rpn1, stronger effect = lower value): 1 | normalized growth (locus YHR030C, strain SLT2, stronger effect = lower value): 1.02 and 0.932 | normalized growth (locus YHR079C, strain IRE1 (second series), stronger effect = lower value): 1.02 | normalized growth (locus YHR079C, strain IRE1, stronger effect = lower value): 0.845 (active) | normalized growth (locus YHR094C, strain hxt1, stronger effect = lower value): 1.01 | normalized growth (locus YHR129C, strain ARP1, stronger effect = lower value): 1.01 | normalized growth (locus YHR142W, strain chs7, stronger effect = lower value): 0.994 | normalized growth (locus YHR200W, strain rpn10, stronger effect = lower value): 1 | normalized growth (locus YIL066C, strain RNR3, stronger effect = lower value): 1 | normalized growth (locus YIL073C, strain SPO22, stronger effect = lower value): 1.06 | normalized growth (locus YIL125W, strain kgd1, stronger effect = lower value): 0.996 | normalized growth (locus YIR030C, strain dcg1, stronger effect = lower value): 1.01 | normalized growth (locus YJL092W, strain hpr5, stronger effect = lower value): 0.983 | normalized growth (locus YJL095W, strain BCK1 (second series), stronger effect = lower value): 0.988 | normalized growth (locus YJL095W, strain BCK1, stronger effect = lower value): 0.998 and 0.884 | normalized growth (locus YJL115W, strain asf1, stronger effect = lower value): 0.991 | normalized growth (locus YJL129C, strain trk1, stronger effect = lower value): 0.867 (active) | normalized growth (locus YJL134W, strain LCB3, stronger effect = lower value): 1.01 | normalized growth (locus YJL154C, strain vps35, stronger effect = lower value): 0.979 | normalized growth (locus YJL164C, strain tpk1, stronger effect = lower value): 0.993 | normalized growth (locus YJL166W, strain qcr8, stronger effect = lower value): 0.953 | normalized growth (locus YJL168C, strain set2, stronger effect = lower value): 1 | normalized growth (locus YJL187C, strain SWE1 (second series), stronger effect = lower value): 1.03 | normalized growth (locus YJL187C, strain SWE1, stronger effect = lower value): 0.993 | normalized growth (locus YJR043C, strain POL32, stronger effect = lower value): 0.998 | normalized growth (locus YJR066W, strain TOR1, stronger effect = lower value): 0.975 | normalized growth (locus YJR075W, strain HOC1, stronger effect = lower value): 1.01 | normalized growth (locus YKL009W, strain mrt4, stronger effect = lower value): 0.992 | normalized growth (locus YKL068W, stronger effect = lower value): 1 | normalized growth (locus YKL085W, strain MDH1 (second series), stronger effect = lower value): 0.995 | normalized growth (locus YKL085W, strain MDH1, stronger effect = lower value): 0.995 | normalized growth (locus YKL160W, strain elf1, stronger effect = lower value): 0.991 | normalized growth (locus YKL190W, strain CNB1, stronger effect = lower value): 1.01 | normalized growth (locus YKR001C, strain vps1, stronger effect = lower value): 0.956 | normalized growth (locus YKR026C, strain gcn3, stronger effect = lower value): 0.979 | normalized growth (locus YKR091W, strain srl3, stronger effect = lower value): 0.981 | normalized growth (locus YLL001W, strain dnm1, stronger effect = lower value): 1 | normalized growth (locus YLL026W, stronger effect = lower value): 0.968 | normalized growth (locus YLL041C, strain sdh2, stronger effect = lower value): 0.982 | normalized growth (locus YLR027C, strain aat2, stronger effect = lower value): 0.991 | normalized growth (locus YLR039C, strain RIC1, stronger effect = lower value): 1.03 | normalized growth (locus YLR058C, strain SHM2, stronger effect = lower value): 1.01 | normalized growth (locus YLR102C, strain apc9, stronger effect = lower value): 1.02 | normalized growth (locus YLR113W, strain HOG1, stronger effect = lower value): 0.557 (active) | normalized growth (locus YLR221C, strain rsa3, stronger effect = lower value): 1.01 | normalized growth (locus YLR258W, strain gsy2, stronger effect = lower value): 0.947 | normalized growth (locus YLR262C, strain YPT6 (second series), stronger effect = lower value): 0.943 | normalized growth (locus YLR262C, strain YPT6, stronger effect = lower value): 1.03 | normalized growth (locus YLR268W, strain sec22, stronger effect = lower value): 1.03 | normalized growth (locus YLR320W, strain mms22, stronger effect = lower value): 0.859 (active) | normalized growth (locus YLR330W, strain CHS5, stronger effect = lower value): 1.01 | normalized growth (locus YLR342W, strain FKS1 (second series), stronger effect = lower value): 0.985 | normalized growth (locus YLR342W, strain FKS1, stronger effect = lower value): 0.978 | normalized growth (locus YLR357W, strain rsc2, stronger effect = lower value): 0.94 | normalized growth (locus YLR370C, strain arc18, stronger effect = lower value): 0.999 | normalized growth (locus YLR371W, strain rom2, stronger effect = lower value): 1.02 | normalized growth (locus YLR384C, strain iki3, stronger effect = lower value): 0.992 | normalized growth (locus YLR418C, strain cdc73, stronger effect = lower value): 0.859 | normalized growth (locus YML016C, strain PPZ1, stronger effect = lower value): 1.01 | normalized growth (locus YML032C, strain rad52, stronger effect = lower value): 0.985 | normalized growth (locus YML120C, strain ndi1, stronger effect = lower value): 0.971 | normalized growth (locus YML124C, strain tub3, stronger effect = lower value): 1.01 | normalized growth (locus YMR058W, strain fet3, stronger effect = lower value): 0.984 | normalized growth (locus YMR078C, strain ctf18, stronger effect = lower value): 1 | normalized growth (locus YMR125W, strain sto1, stronger effect = lower value): 0.912 | normalized growth (locus YMR129W, stronger effect = lower value): 0.97 | normalized growth (locus YMR205C, strain PFK2, stronger effect = lower value): 0.852 (active) | normalized growth (locus YMR223W, strain ubp8, stronger effect = lower value): 0.994 | normalized growth (locus YMR231W, strain pep5, stronger effect = lower value): 0.988 | normalized growth (locus YMR307W, strain GAS1, stronger effect = lower value): 0.978 | normalized growth (locus YNL067W, strain RPL9B, stronger effect = lower value): 1.04 | normalized growth (locus YNL071W, strain lat1, stronger effect = lower value): 0.869 (active) | normalized growth (locus YNL128W, strain TEP1, stronger effect = lower value): 1.03 | normalized growth (locus YNL153C, strain GIM3, stronger effect = lower value): 1.01 | normalized growth (locus YNL183C, strain NPR1, stronger effect = lower value): 0.955 | normalized growth (locus YNL209W, strain ssb2, stronger effect = lower value): 1 | normalized growth (locus YNL233W, strain BNI4, stronger effect = lower value): 1 | normalized growth (locus YNL248C, strain rpa49, stronger effect = lower value): 1.01 | normalized growth (locus YNL250W, strain rad50, stronger effect = lower value): 1.03 | normalized growth (locus YNL271C, strain bni1, stronger effect = lower value): 1.01 | normalized growth (locus YNL298W, strain CLA4, stronger effect = lower value): 0.934 | normalized growth (locus YNL307C, strain MCK1, stronger effect = lower value): 1 | normalized growth (locus YNL322C, strain KRE1 (second series), stronger effect = lower value): 0.996 | normalized growth (locus YNL322C, strain KRE1, stronger effect = lower value): 1 | normalized growth (locus YNR049C, strain mso1, stronger effect = lower value): 0.978 | normalized growth (locus YNR052C, strain pop2, stronger effect = lower value): 1 | normalized growth (locus YOL012C, strain htz1): 1.06 | normalized growth (locus YOL147C, strain pex11, stronger effect = lower value): 1.01 | normalized growth (locus YOR001W, strain rrp6, stronger effect = lower value): 0.989 | normalized growth (locus YOR061W, strain CKA2, stronger effect = lower value): 1.01 | normalized growth (locus YOR069W, strain VPS5, stronger effect = lower value): 1.02 | normalized growth (locus YOR070C, strain gyp1, stronger effect = lower value): 0.983 | normalized growth (locus YOR080W, strain dia2, stronger effect = lower value): 0.997 | normalized growth (locus YOR083W, strain WHI5, stronger effect = lower value): 1.03 | normalized growth (locus YOR106W, strain vam3, stronger effect = lower value): 1 | normalized growth (locus YOR136W, strain idh2, stronger effect = lower value): 1.02 | normalized growth (locus YOR144C, strain elg1, stronger effect = lower value): 1.01 | normalized growth (locus YOR184W, strain ser1, stronger effect = lower value): 0.986 | normalized growth (locus YOR231W, strain MKK1, stronger effect = lower value): 0.777 (active) | normalized growth (locus YOR265W, strain rbl2, stronger effect = lower value): 0.992 | normalized growth (locus YOR270C, strain vph1, stronger effect = lower value): 0.928 | normalized growth (locus YOR290C, strain snf2, stronger effect = lower value): 0.931 | normalized growth (locus YOR316C, strain cot1, stronger effect = lower value): 1.01 | normalized growth (locus YPL051W, strain arl3, stronger effect = lower value): 1 | normalized growth (locus YPL055C, strain LGE1, stronger effect = lower value): 1.01 | normalized growth (locus YPL078C, strain atp4, stronger effect = lower value): 0.986 | normalized growth (locus YPL106C, strain sse1, stronger effect = lower value): 0.974 | normalized growth (locus YPL240C, strain hsp82, stronger effect = lower value): 0.979 | normalized growth (locus YPL241C, strain CIN2, stronger effect = lower value): 0.995 | normalized growth (locus YPL256C, strain CLN2, stronger effect = lower value): 0.917 | normalized growth (locus YPR119W, strain clb2, stronger effect = lower value): 1.01 | normalized growth (locus YPR141C, strain kar3, stronger effect = lower value): 1.03 | normalized growth (locus YPR163C, strain tif3, stronger effect = lower value): 1.01 | normalized growth (locus YPR167C, strain met16, stronger effect = lower value): 1.01 | normalized growth (strain wtn01, stronger effect = lower value): 1.04
